# Measurements taken from ChEMBL document CHEMBL3988442, “University of Dundee, Small-Polar-MMV Screening Library” (2021).
# Out of some 69,000 compounds screened, about 1,000 (1.4%) showed an effect of 50% or more. This is one part of a sample in which strong results are shown more often than they occur.
# Tested on: Leishmania donovani
# Assay: Leishmania intramacrophage assay
# Format: functional, organism-based
# Parameters: scale not given: in the data most compounds retested in dose-response had high values
structure (smiles),measurement,setting,value
Cc1ncc2c(c1-c1noc(-c3cscn3)n1)CCNC2,Percent Effect,"30.3 µM, […]",-9.596%
Cc1noc(C)c1CN1C[C@@H]2CC(F)(F)C[C@@H]2C1.O=C(O)C(F)(F)F,Percent Effect,"30.3 µM, […]",4.682%
CN(C)c1nccc(N2CCO[C@H]3CN(Cc4ccsc4)C[C@H]32)n1.O=C(O)C(F)(F)F,Percent Effect,"30 µM, 30.03 µM",28.84%
COCC(=O)N1CCC2(CCN(Cc3cccnc3)C2)CC1.O=C(O)C(F)(F)F.O=C(O)C(F)(F)F,Percent Effect,"30.3 µM, […]",22.03%
CNS(=O)(=O)CC(=O)NC(C)Cc1ccccc1Br (stereo not given),Percent Effect,"30.3 µM, […]",6.804%
C[C@H]1C[C@H]2CN(Cc3ccccn3)CC[C@@H]2O1.O=C(O)C(F)(F)F.O=C(O)C(F)(F)F,Percent Effect,"30.3 µM, […]",19.92%
c1ccc(N2CCCC3(CCN(Cc4nccs4)C3)C2)nc1 (stereo not given),Percent Effect,"30 µM, 30.03 µM",40.77%
Cc1noc(C)c1CN1C[C@H]2CN(Cc3cccc(F)c3)C[C@H]2C1.O=C(O)C(F)(F)F.O=C(O)C(F)(F)F,Percent Effect,"30.3 µM, […]",50.84%
Oc1cccc2ccc(CN3CCC4(CCNCC4)C3)nc12,Percent Effect,"30.3 µM, […]",61.55%
COCC1CC2(CCN(CC3CC3)CC2)CN1Cc1ccccn1.O=C(O)C(F)(F)F.O=C(O)C(F)(F)F (stereo not given),Percent Effect,"30.3 µM, […]",40.82%
Cc1cc(CC(C)NC2CCN(CC(C)C)CC2)[nH]n1 (stereo not given),Percent Effect,"30.3 µM, […]",19.46%
Cl.Cl.c1cncc(COC[C@@H]2CCC[C@@]23CNCCO3)c1,Percent Effect,"30.3 µM, […]",73.99%
Cc1ccc(CN2C[C@@H]3CCN(Cc4ccncc4)C(=O)[C@H]3C2)s1.O=C(O)C(F)(F)F.O=C(O)C(F)(F)F,Percent Effect,"30.3 µM, […]",7.943%
N#Cc1ccc(N2CCC(OC3CCOCC3)CC2)cc1Cl,Percent Effect,"30.3 µM, […]",58.7%
c1ccc(-c2ncc(CN3CCC4(CCNCC4)C3)cn2)cc1,Percent Effect,"30.3 µM, […]",24.37%
c1ccc(CN2C[C@@H]3OCCN(CC4CCCO4)[C@@H]3C2)nc1 (stereo not given in full),Percent Effect,"30 µM, 30.03 µM",15.57%
COc1ccnc(N2C[C@@H]3CC[C@H](C2)N(CC2CC2)C3)n1,Percent Effect,"30.3 µM, […]",37.63%
CN1C[C@H](NC(=O)c2cscn2)[C@@H]2OCCC[C@@H]21.O=C(O)C(F)(F)F,Percent Effect,"30.3 µM, […]",54.94%
c1ccc(CN2C[C@@H]3OCCN(c4cccnc4)[C@@H]3C2)nc1,Percent Effect,"30.3 µM, […]",55.81%
CCCc1nc2c(c(C)c(C)n2CCN(C)C)c(N)c1CC,Percent Effect,"30.3 µM, […]",99.96%
CC(C)CCN1C[C@@H]2OCCN(c3ncc(F)cn3)[C@@H]2C1.O=C(O)C(F)(F)F,Percent Effect,"30.3 µM, […]",-5.572%
Cl.NC(=O)N1CC2(CCNCC2)c2cc(Cl)ccc21,Percent Effect,"30 µM, 30.03 µM",2.936%
O=C(Nc1ccc(F)cc1)N1CCC(CO)(Nc2ccccc2)CC1,Percent Effect,"30.3 µM, […]",1.566%
COCC1CN(c2ccc(C#N)c(Cl)c2)CCO1 (stereo not given),Percent Effect,"30.3 µM, […]",27.15%
CC(C)(CNc1ccc(C#N)c(C(F)(F)F)c1)C(N)=O,Percent Effect,"30.3 µM, […]",20.21%
Fc1cnc(N2CCN3C[C@H](Oc4cncnc4)C[C@H]3C2)nc1.O=C(O)C(F)(F)F.O=C(O)C(F)(F)F,Percent Effect,"30.3 µM, […]",16.13%
Cc1nnc([C@H]2C[C@@H]3CCN(Cc4cc(C)on4)C[C@H]3O2)[nH]1,Percent Effect,"30.3 µM, […]",19.71%
CCCn1cc(C(=O)NCCS(N)(=O)=O)c2ccccc21,Percent Effect,"30.3 µM, […]",23.59%
O=C(NC1CCC1)[C@H]1C[C@H]2NCCO[C@@H]2C1,Percent Effect,"30.3 µM, […]",13.25%
O=C(C[C@@H]1COC[C@H]2CN(Cc3cccnc3)C[C@@H]12)N1CCCC1.O=C(O)C(F)(F)F.O=C(O)C(F)(F)F,Percent Effect,"30.3 µM, […]",-30.89%
CN1C(=O)C2(CCN(CC3CC3)CC2)c2ccccc21.O=C(O)C(F)(F)F,Percent Effect,"30 µM, 30.03 µM",16.21%
CN(C)[C@@H]1CCN(C(=O)Cc2ccc(F)cc2)[C@H]1Cc1ccncc1.O=C(O)C(F)(F)F.O=C(O)C(F)(F)F,Percent Effect,"30.3 µM, […]",29.68%
Cc1cccc(CN2CC[C@@H]3[C@@H]2CCN3C(=O)c2ccoc2C)n1.O=C(O)C(F)(F)F.O=C(O)C(F)(F)F,Percent Effect,"30.3 µM, […]",32.03%
Cc1[nH]c(C2(N)CCCCC2)nc(=O)c1C.Cl,Percent Effect,"30.3 µM, […]",27.19%
Cc1cnc(C(=O)N2C[C@H]3CN(Cc4cccnc4)C[C@H]3C2)cn1.O=C(O)C(F)(F)F.O=C(O)C(F)(F)F,Percent Effect,"30.3 µM, […]",19.7%
Cc1noc(C)c1CN1C[C@@H]2C[C@H](C(=O)NCC3CC3)N(C)[C@@H]2C1.O=C(O)C(F)(F)F.O=C(O)C(F)(F)F,Percent Effect,"30.3 µM, […]",-4.016%
CCN1CC2(CC1=O)CN(Cc1ccccn1)CCN(C(C)=O)C2.O=C(O)C(F)(F)F.O=C(O)C(F)(F)F (stereo not given),Percent Effect,"30.3 µM, […]",0.8966%
O=C(O)C(F)(F)F.O=C(O)C(F)(F)F.c1ccc(CN2CC[C@H]3CO[C@H](CNc4ncccn4)[C@H]3C2)cc1,Percent Effect,"30.3 µM, […]",8.127%
CN(C)C(=O)CN1CC[C@@H]2O[C@@H](COCc3cccnc3)CC[C@@H]21.O=C(O)C(F)(F)F.O=C(O)C(F)(F)F,Percent Effect,"30.3 µM, […]",38.61%
O=C(O)C(F)(F)F.O=C(O)C(F)(F)F.c1cncc(COC[C@H]2CC[C@H]3[C@H](CCN3Cc3cccs3)O2)c1,Percent Effect,"30 µM, 30.03 µM",31.53%
O=C(O)C(F)(F)F.O=C(O)C(F)(F)F.c1cncc(COC[C@H]2CC[C@H]3[C@H](CCN3Cc3nccs3)O2)c1,Percent Effect,"30.3 µM, […]",98.87%
COc1cc(CNC(C)Cn2cccn2)cc(Cl)c1OC.Cl (stereo not given),Percent Effect,30 µM,29.92%
Cc1cc(CN2C[C@@H]3COC[C@]3(CNC(=O)c3ccsc3)C2)no1.O=C(O)C(F)(F)F,Percent Effect,"30.3 µM, […]",18.56%
Cn1cc(N2CCC3(CCN(Cc4cccnc4)C3)C2=O)cn1.O=C(O)C(F)(F)F.O=C(O)C(F)(F)F (stereo not given),Percent Effect,"30 µM, 30.03 µM",-14.07%
Cn1cc(CN2CCC3(CCCN3Cc3cccnc3)CC2)cn1.O=C(O)C(F)(F)F.O=C(O)C(F)(F)F.O=C(O)C(F)(F)F,Percent Effect,"30.3 µM, […]",63.2%
O=C(O)C(F)(F)F.O=C(c1ccc[nH]1)N1CCC2(CCCN2Cc2cccnc2)CC1,Percent Effect,"30.3 µM, […]",12.17%
COCCN1C[C@@H]2[C@@H](OC)CCN(C(=O)Cc3ccccc3)[C@@H]2C1.O=C(O)C(F)(F)F,Percent Effect,"30.3 µM, […]",35.25%
COc1cc(C2SCC(=O)Nc3[nH]ncc32)cc2c1OCO2 (stereo not given),Percent Effect,"30.3 µM, […]",1.862%
COc1cc(C2SCC(=O)Nc3[nH]ncc32)c(OC)c2c1OCO2 (stereo not given),Percent Effect,"30.3 µM, […]",8.87%
COc1cc(C2SCC(=O)Nc3[nH]ncc32)cc(OC)c1OC (stereo not given),Percent Effect,"30.3 µM, […]",56.1%
